Results on eight sequences are retold here after paper PMC7862700, “An all-to-all approach to the identification of sequence-specific readers for epigenetic DNA modifications on cytosine”.

Assay in all cases: DAPPL (digital affinity profiling via proximity ligation, sequencing); 10 mM Tris-HCl pH 7.5, 50 mM NaCl, 1 mM DTT, 4% glycerol, room temperature, 30 min; GST-TFs on glutathione beads, 16-mer random dsDNA library, 0.1% formaldehyde crosslink after washing; high values mean tight binding
Conditions in all cases: protein: recombinant; tags: N-terminal GST; dsDNA, one strand shown

Assay [1] has as its target T1, FLI1 (Homo sapiens, UniProt Q01543 1-452).
T1 sequence: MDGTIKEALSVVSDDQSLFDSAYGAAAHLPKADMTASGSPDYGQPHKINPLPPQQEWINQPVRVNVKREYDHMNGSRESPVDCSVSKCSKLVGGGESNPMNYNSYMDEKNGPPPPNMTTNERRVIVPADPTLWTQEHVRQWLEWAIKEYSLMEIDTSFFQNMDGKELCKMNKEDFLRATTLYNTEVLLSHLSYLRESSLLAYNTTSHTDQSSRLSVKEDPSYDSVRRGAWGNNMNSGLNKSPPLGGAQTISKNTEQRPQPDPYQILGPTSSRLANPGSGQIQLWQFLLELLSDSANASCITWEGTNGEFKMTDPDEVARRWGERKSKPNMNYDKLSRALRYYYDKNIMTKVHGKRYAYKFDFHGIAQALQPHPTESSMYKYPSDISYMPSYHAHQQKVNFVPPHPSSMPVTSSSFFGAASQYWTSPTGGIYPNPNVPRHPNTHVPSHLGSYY
The method, boiled down:
(§1)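 Binding signal is defined as a hexamer's read frequency for one factor over its frequency for the tag-only sample. To obtain reads, GST-fused human transcription factors were expressed in yeast, captured on glutathione beads, barcoded with DNA and pooled with that sample. Pools met 200 nmole of a 16-mer random double-stranded DNA library in Tris/NaCl/DTT/glycerol buffer for 30 min at room temperature before washing, 0.1% formaldehyde crosslinking, proximity ligation (BsaI/T4 ligase, 1 h, 37 °C), PCR and Illumina NextSeq500 sequencing.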

Assay [2] concerns the target T2, ELK1 (Homo sapiens, UniProt P19419 1-428).
T2 sequence: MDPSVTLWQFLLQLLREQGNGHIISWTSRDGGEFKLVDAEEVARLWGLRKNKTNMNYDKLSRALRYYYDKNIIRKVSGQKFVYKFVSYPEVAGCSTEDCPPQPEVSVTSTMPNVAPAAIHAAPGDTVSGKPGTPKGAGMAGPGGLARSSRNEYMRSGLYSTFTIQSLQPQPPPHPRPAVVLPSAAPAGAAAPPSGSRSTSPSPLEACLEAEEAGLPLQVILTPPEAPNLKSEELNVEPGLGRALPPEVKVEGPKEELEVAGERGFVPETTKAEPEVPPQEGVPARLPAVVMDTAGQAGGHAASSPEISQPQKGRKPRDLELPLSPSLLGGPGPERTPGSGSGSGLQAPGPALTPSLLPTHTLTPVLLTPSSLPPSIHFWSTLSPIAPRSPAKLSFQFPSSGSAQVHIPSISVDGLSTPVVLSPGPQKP
The method, boiled down: as §1

Assay [3] addresses T3, GABPA (Homo sapiens, UniProt Q06546 1-454).
T3 sequence: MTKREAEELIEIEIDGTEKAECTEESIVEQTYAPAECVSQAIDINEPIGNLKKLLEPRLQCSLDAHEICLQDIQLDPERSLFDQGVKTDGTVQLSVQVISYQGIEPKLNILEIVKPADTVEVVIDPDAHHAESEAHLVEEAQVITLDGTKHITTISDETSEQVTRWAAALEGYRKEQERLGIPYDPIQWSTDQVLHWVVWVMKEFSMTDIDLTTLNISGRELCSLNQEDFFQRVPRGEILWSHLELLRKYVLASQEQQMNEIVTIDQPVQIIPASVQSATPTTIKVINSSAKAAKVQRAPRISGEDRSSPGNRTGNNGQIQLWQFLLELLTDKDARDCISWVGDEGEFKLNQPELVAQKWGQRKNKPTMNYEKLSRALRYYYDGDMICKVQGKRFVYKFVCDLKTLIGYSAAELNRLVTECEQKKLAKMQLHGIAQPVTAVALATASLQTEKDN
An outline of the steps:
as §1

In assay [4] the target is T4, ERG (Homo sapiens, UniProt P11308 1-479).
T4 sequence: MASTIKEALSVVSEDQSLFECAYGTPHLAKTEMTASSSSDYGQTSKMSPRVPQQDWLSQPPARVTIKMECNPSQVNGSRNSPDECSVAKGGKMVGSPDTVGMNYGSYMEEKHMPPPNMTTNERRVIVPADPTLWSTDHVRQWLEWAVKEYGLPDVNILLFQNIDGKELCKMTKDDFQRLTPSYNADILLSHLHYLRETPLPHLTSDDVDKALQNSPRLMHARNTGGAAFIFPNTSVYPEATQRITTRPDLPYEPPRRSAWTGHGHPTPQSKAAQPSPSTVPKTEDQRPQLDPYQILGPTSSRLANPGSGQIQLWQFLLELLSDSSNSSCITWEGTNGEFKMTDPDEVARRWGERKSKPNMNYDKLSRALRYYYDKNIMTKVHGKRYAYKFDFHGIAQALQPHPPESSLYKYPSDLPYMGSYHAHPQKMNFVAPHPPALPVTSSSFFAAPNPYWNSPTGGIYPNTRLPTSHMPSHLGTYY
An outline of the steps:
as §1

The target of assay [5] is ELF1 (Homo sapiens, UniProt P32519 1-619). The method, boiled down:
as §1

Assay [6] addresses T5, EHF (Homo sapiens, UniProt Q9NZC4 1-300).
T5 sequence: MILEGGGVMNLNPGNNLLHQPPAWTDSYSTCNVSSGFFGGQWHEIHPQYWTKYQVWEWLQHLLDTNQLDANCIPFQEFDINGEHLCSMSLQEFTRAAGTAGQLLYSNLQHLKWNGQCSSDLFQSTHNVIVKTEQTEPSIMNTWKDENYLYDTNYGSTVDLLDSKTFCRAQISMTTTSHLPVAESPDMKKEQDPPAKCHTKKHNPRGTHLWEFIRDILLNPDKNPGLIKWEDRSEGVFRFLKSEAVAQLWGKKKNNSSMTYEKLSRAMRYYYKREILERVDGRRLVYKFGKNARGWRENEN
An outline of the steps:
as §1

Assay [7] has as its target SPI1 (Homo sapiens, UniProt P17947 1-270). An outline of the steps:
as §1

Assay [8] has as its target SPIB (Homo sapiens, UniProt Q01892 1-262). An outline of the steps:
as §1

Assay [9] deals with T6, ELK3 (Homo sapiens, UniProt P41970 1-407).
T6 sequence: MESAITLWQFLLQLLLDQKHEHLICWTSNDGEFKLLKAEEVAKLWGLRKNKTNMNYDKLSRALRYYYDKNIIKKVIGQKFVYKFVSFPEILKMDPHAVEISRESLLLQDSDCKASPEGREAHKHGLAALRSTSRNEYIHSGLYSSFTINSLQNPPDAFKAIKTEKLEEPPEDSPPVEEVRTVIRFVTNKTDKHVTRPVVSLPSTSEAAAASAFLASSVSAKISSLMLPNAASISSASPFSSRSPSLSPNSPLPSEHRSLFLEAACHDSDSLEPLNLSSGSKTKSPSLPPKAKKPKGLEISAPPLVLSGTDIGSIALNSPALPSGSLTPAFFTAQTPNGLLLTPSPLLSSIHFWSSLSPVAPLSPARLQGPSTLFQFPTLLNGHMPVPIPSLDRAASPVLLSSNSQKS
The method, boiled down: as §1

In assay [10] the target is SPI1 (Homo sapiens, UniProt P17947 1-270). An outline of the steps:
as §1
The source holds these as a separate data set.

Chain of SPIB (Q01892 whole entry): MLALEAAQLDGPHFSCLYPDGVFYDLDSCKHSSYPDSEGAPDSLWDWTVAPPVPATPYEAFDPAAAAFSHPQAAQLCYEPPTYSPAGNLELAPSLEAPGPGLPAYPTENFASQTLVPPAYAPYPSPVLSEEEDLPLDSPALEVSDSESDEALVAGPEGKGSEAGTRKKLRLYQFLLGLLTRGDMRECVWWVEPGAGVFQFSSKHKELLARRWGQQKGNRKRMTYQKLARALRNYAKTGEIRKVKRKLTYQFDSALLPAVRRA
Chain of ELF1 (P32519 whole entry): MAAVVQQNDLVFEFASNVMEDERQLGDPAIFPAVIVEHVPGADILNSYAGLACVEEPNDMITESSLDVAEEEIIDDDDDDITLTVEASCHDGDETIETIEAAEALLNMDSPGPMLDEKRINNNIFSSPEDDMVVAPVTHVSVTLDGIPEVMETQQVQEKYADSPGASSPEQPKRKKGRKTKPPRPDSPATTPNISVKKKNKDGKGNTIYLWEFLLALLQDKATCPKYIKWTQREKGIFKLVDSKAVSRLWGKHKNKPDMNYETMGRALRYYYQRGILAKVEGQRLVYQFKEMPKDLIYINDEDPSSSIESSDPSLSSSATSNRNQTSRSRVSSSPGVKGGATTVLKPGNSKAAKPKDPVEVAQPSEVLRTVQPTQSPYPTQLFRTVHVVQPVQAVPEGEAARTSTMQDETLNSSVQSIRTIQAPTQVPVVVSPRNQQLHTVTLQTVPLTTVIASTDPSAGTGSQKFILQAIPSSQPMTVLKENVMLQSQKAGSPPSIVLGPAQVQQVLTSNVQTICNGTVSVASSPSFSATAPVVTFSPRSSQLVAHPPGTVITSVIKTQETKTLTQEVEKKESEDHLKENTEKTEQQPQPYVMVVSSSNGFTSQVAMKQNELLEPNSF

In the case of CTTCGC, the binding signal was 1.43 fold enrichment (6-mer frequency, TF over GST control) in assay [1]; 1.56 fold enrichment (6-mer frequency, TF over GST control) in [2]; 1.5 fold enrichment (6-mer frequency, TF over GST control) in [3]; 1.53 fold enrichment (6-mer frequency, TF over GST control) in assay [4]; 1.46 fold enrichment (6-mer frequency, TF over GST control) in [5]; 1.32 fold enrichment (6-mer frequency, TF over GST control) in [6]. In addition, the binding signal in assay [7] is 1.42 fold enrichment (6-mer frequency, TF over GST control); in [8] it was 1.6 fold enrichment (6-mer frequency, TF over GST control); in [9] it was 1.7 fold enrichment (6-mer frequency, TF over GST control).
For the sequence TTCCGG, the binding signal is 5.8 fold enrichment (6-mer frequency, TF over GST control) in assay [1]; 5.94 fold enrichment (6-mer frequency, TF over GST control) in assay [2]; 5.16 fold enrichment (6-mer frequency, TF over GST control) in assay [3]; 7.1 fold enrichment (6-mer frequency, TF over GST control) in [4]; 5.41 fold enrichment (6-mer frequency, TF over GST control) in assay [5]; 5.96 fold enrichment (6-mer frequency, TF over GST control) in assay [6]. The binding signal in [10] is 5.73 fold enrichment (6-mer frequency, TF over GST control); in assay [8], 5.9 fold enrichment (6-mer frequency, TF over GST control); in assay [9], 6.93 fold enrichment (6-mer frequency, TF over GST control).
For the sequence TCGACC, the binding signal was 1.28 fold enrichment (6-mer frequency, TF over GST control) in assay [1]; 1.32 fold enrichment (6-mer frequency, TF over GST control) in assay [2]; 1.4 fold enrichment (6-mer frequency, TF over GST control) in assay [3]; 1.27 fold enrichment (6-mer frequency, TF over GST control) in [4]; 1.29 fold enrichment (6-mer frequency, TF over GST control) in assay [5]; 1.23 fold enrichment (6-mer frequency, TF over GST control) in assay [6]. For the same sequence, the binding signal in assay [7] was 1.29 fold enrichment (6-mer frequency, TF over GST control); in [8], 1.28 fold enrichment (6-mer frequency, TF over GST control); in assay [9] it was 1.35 fold enrichment (6-mer frequency, TF over GST control).
Consider AATTAT, for which the binding signal in assay [1] was 1.24 fold enrichment (6-mer frequency, TF over GST control); in assay [2], 1.25 fold enrichment (6-mer frequency, TF over GST control); in assay [3], 1.2 fold enrichment (6-mer frequency, TF over GST control); in assay [4], 1.26 fold enrichment (6-mer frequency, TF over GST control); in [5], 1.22 fold enrichment (6-mer frequency, TF over GST control); in [6], 1.23 fold enrichment (6-mer frequency, TF over GST control). Besides, the binding signal in [7] is 1.18 fold enrichment (6-mer frequency, TF over GST control); in assay [8] it was 1.23 fold enrichment (6-mer frequency, TF over GST control); in assay [9] it was 1.25 fold enrichment (6-mer frequency, TF over GST control).
Regarding ATTTCA, the binding signal was 1.23 fold enrichment (6-mer frequency, TF over GST control) in assay [1]; 1.17 fold enrichment (6-mer frequency, TF over GST control) in [2]; 1.23 fold enrichment (6-mer frequency, TF over GST control) in assay [3]; 1.25 fold enrichment (6-mer frequency, TF over GST control) in [4]; 1.21 fold enrichment (6-mer frequency, TF over GST control) in assay [5]; 1.24 fold enrichment (6-mer frequency, TF over GST control) in [6]. Moreover, the binding signal was 1.23 fold enrichment (6-mer frequency, TF over GST control) in assay [7]; 1.26 fold enrichment (6-mer frequency, TF over GST control) in assay [8]; 1.23 fold enrichment (6-mer frequency, TF over GST control) in [9].
Regarding CTCGTC, the binding signal is 1.49 fold enrichment (6-mer frequency, TF over GST control) in assay [1]; 1.27 fold enrichment (6-mer frequency, TF over GST control) in assay [2]; 1.51 fold enrichment (6-mer frequency, TF over GST control) in [3]; 1.37 fold enrichment (6-mer frequency, TF over GST control) in [4]; 1.36 fold enrichment (6-mer frequency, TF over GST control) in assay [5]; 1.36 fold enrichment (6-mer frequency, TF over GST control) in assay [6]. In addition, the binding signal was 1.34 fold enrichment (6-mer frequency, TF over GST control) in assay [7]; 1.39 fold enrichment (6-mer frequency, TF over GST control) in assay [8]; 1.46 fold enrichment (6-mer frequency, TF over GST control) in assay [9].
Consider TTGCGA, for which the binding signal in [1] was 1.19 fold enrichment (6-mer frequency, TF over GST control); in [2] it was 1.08 fold enrichment (6-mer frequency, TF over GST control); in assay [3], 1.1 fold enrichment (6-mer frequency, TF over GST control); in assay [4], 1.17 fold enrichment (6-mer frequency, TF over GST control); in assay [5] it was 1.16 fold enrichment (6-mer frequency, TF over GST control); in assay [6], 1.13 fold enrichment (6-mer frequency, TF over GST control). Besides, the binding signal in assay [7] is 1.17 fold enrichment (6-mer frequency, TF over GST control); in [8], 1.23 fold enrichment (6-mer frequency, TF over GST control); in assay [9], 1.21 fold enrichment (6-mer frequency, TF over GST control).
CTTCCT: the binding signal in [1] is 3.11 fold enrichment (6-mer frequency, TF over GST control); in assay [2], 2.94 fold enrichment (6-mer frequency, TF over GST control); in [3] it was 2.95 fold enrichment (6-mer frequency, TF over GST control); in [4] it was 3.65 fold enrichment (6-mer frequency, TF over GST control); in [5] it was 3.01 fold enrichment (6-mer frequency, TF over GST control); in assay [6] it was 3.28 fold enrichment (6-mer frequency, TF over GST control). The binding signal in [10] was 5.09 fold enrichment (6-mer frequency, TF over GST control); in assay [8] it was 3.4 fold enrichment (6-mer frequency, TF over GST control); in assay [9], 3.04 fold enrichment (6-mer frequency, TF over GST control).
